This is an account of results in PubChem BioAssay (NCATS).

Results filed as inconclusive are left out. Unmarked numbers belong to inactive results. The source made the active and inactive calls. The call rests on the fitted dose curve; in most records, active means well fitted inhibition curve with a large enough effect; inconclusive means small, poorly fitted or top-dose-only effect, or effect the other way; inactive means flat fitted curve, though single readings scatter.
On the % scale 0 is the no-effect control and ±100 the full control effect.

D(1A) dopamine receptor (Homo sapiens), sequence (P21728 whole entry, looked up): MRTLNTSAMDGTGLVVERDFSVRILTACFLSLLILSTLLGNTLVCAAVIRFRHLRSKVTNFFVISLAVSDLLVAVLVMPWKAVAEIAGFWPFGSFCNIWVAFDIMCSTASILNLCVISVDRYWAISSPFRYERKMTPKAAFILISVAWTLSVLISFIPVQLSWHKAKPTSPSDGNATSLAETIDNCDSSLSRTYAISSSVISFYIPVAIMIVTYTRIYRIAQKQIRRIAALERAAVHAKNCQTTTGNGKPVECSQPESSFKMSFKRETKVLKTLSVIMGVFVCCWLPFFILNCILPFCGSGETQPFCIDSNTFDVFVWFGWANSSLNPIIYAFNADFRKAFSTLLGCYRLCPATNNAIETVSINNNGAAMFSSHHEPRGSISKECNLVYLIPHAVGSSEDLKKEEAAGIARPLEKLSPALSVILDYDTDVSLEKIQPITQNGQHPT

The experiment addresses D(1A) dopamine receptor (Homo sapiens) (UniProt P21728). The experiment in a line: HTS Assay for Allosteric Agonists of the Human D1 Dopamine Receptor: Primary Screen for Antagonists (AID 488983). Further: nearly all actives have a fitted effect of over 65% in size. As to conditions: D1 receptor cell assay, antagonist mode, qHTS titration; series mostly up to 41.8 µM; activity change, negative = inhibition: at the top concentration. The source says: Dopamine receptors (DARs) are involved in the etiology and/or therapy of a number of neuropsychiatric and endocrine disorders. For instance, all receptor-based antiparkinsonian drugs work via stimulating the […] DAR subtype whereas all FDA-approved antipsychotic agents are antagonists of this receptor. […] There are three different types of allosteric modulators that we are seeking, two of which will stimulate or augment receptor signaling, allosteric agonists and potentiators, while the third, allosteric antagonists, will attenuate receptor signaling. The present primary screening assay measures compound agonism by tracking calcium flux in a […], inducible Hek293 Trex D1 cell line.
Freshly passaged cells are plated in 1536 well black, clear bottom plates at a density of 4000 cells/well in 3 ul of complete media containing 1x tetracycline inducer. After an overnight incubation at 30 C in 5% CO2, cells are loaded with 2 ul of the no wash Calcium Assay Kit (ABD Bioquest) and incubated at room temperature for 30 to 90 minutes. A 10 cycle (1 second/cycle) baseline measurement is taken and then the FDSS online 1536 pintool delivers 23 nl of compound library (as well as dopamine controls) to the plate. The plate is measured for kinetically at 1 cycle/sec for 180 seconds and is considered to be the agonist portion of the assay (eg, compounds which activate a positive calcium response during this portion are flagged as potential agonists). Following the 180 second read, 1 ul of an EC80 of dopamine is delivered by an onboard pipette head. Measurements are taken kinetically for an additional 180 seconds.
As for `CC(C)(C)NCC(O)c1ccccc1Cl` (stereo not drawn), the “activity change, negative = inhibition” value is 7.6%.

Turning to `Cc1ncsc1CCCl`, the “activity change, negative = inhibition” value was -2.65%.

Take `CC(NC(C)(C)C)C(=O)c1cccc(Cl)c1` (stereo not drawn): the “activity change, negative = inhibition” value was 9.93%.

As to `CCCCC/C=C\C/C=C\C/C=C\C/C=C\CCCC(=O)NCC(=O)O`, the “activity change, negative = inhibition” value was -9.17%.

As for `COc1ccc2c(c1OC)C(=O)O[C@H]2[C@@H]1c2cc3c(cc2CCN1C)OCO3`, the “activity change, negative = inhibition” value was 2.67%.

`CN1C(=O)CCS(=O)(=O)C1c1ccc(Cl)cc1` (stereo not drawn): the “activity change, negative = inhibition” value was -6.52%.

With `O=P1(N(CCCl)CCCl)NCCCO1` (stereo not drawn), the “activity change, negative = inhibition” value is 5.94%.

`C=C(C)[C@H]1CN[C@H](C(=O)O)[C@H]1CC(=O)O`: the “activity change, negative = inhibition” value was 6.86%.

On to `CCC1(c2ccc(N)cc2)CCC(=O)NC1=O` (stereo not drawn), for which the “activity change, negative = inhibition” value is 4.21%.

Consider `NCCc1ccc(O)cc1`, for which the “activity change, negative = inhibition” value was -0.806%.

Regarding `O=C(O)CCCc1ccc(N(CCCl)CCCl)cc1`, the “activity change, negative = inhibition” value was -3.95%.

As for `CC(C)N(CCC(C(N)=O)(c1ccccc1)c1ccccn1)C(C)C` (stereo not drawn), the result was inactive.

For `O=c1[nH]oc2c1CCNC2`, the “activity change, negative = inhibition” value was 5.55%.
